Assay results from PubChem BioAssay.
The source made the active and inactive calls. Unless noted, how the calls were made is not given here.

Key:
[1] = compound effects on lung adenocarcinoma cell viability – A549, calcein-AM fluorescence, 48 h, basal, profiling panel (AID 1162); conditions: higher = more signal; further: test concentration not given here
[2] = compound effects on differentiated 3T3-L1 adipocyte viability – cell-based, 3T3-L1 adipocytes, calcein-AM fluorescence, 48 h, basal, profiling panel (AID 1163); conditions: 3T3-L1 adipocytes viability, higher = more signal; further: test concentration not given here
[3] = compound effects on hepatocellular carcinoma cell viability – HepG2, calcein-AM fluorescence, 48 h, basal, profiling panel (AID 1164); conditions: higher = more signal; further: test concentration not given here
[4] = compound effects on multiple myeloma cell viability – MM1S, calcein-AM fluorescence, 48 h, basal, profiling panel (AID 1165); conditions: higher = more signal; further: test concentration not given here
[5] = calcein-AM signal in unstimulated myeloma cells – cell-based, calcein-AM fluorescence, 48 h, PK04 Diversity Set, profiling panel (AID 1166); conditions: RPMI8226 myeloma viability, higher = more signal;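 further: cells grown under basal conditions without added stimulus; test concentration not given here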
[6] = JC-1 mitochondrial signal, unstimulated HepG2 cells – cell-based, JC-1 fluorescence, 24 h, 100 nL compound, profiling panel (AID 1167); conditions: HepG2 mitochondrial potential, higher = more signal; further: test concentration not given here
[7] = JC-1 mitochondrial signal, unstimulated adipocytes – cell-based, JC-1 fluorescence, 3T3-L1 adipocytes, 24 h, 100 nL compound, profiling panel (AID 1168); conditions: JC-1 mitochondrial fluorescence, higher = more signal, called active from +8 up or from −8 down; further: test concentration not given here
[8] = JC-1 mitochondrial signal, unstimulated myeloma cells – cell-based, JC-1 fluorescence, RPMI8226, 24 h, 100 nL compound, profiling panel (AID 1169); conditions: JC-1 mitochondrial potential fluorescence, higher = more signal; further: test concentration not given here
[9] = JC-1 mitochondrial signal, unstimulated MM1S myeloma – cell-based, JC-1 fluorescence, 24 h, 100 nL compound, profiling panel (AID 1170); conditions: MM1S mitochondrial potential, higher = more signal; further: test concentration not given here
[10] = resazurin metabolic signal in A549 cells – cell-based, resazurin fluorescence, 24 h, PK04 Diversity Set, profiling panel (AID 1171); conditions: A549 viability, higher = more signal, called active from +8 up or from −8 down; further: test concentration not given here
[11] = resazurin metabolic signal in HepG2 cells – cell-based, resazurin fluorescence, 24 h, PK04 Diversity Set, profiling panel (AID 1172); conditions: HepG2 viability, higher = more signal; further: test concentration not given here
[12] = budding yeast growth changes without added modifier – OD600, strain BY4716, 24 h, basal condition, primary screen (AID 1173); conditions: S. cerevisiae BY4716 growth, OD600, 24 h; higher = more signal, called active from +8 up or from −8 down
[13] = viability profiling in MM1S myeloma cells – cell-based, resazurin fluorescence, basal, 24 h, PK04 Diversity Set, profiling panel (AID 1174); conditions: higher = more signal, called active from +8 up or from −8 down; further: test concentration not given here
[14] = molecular target: Dihydroorotate dehydrogenase (quinone), mitochondrial (Plasmodium falciparum (isolate 3D7)) (UniProt Q08210); assay: inhibition of P. falciparum DHODH – biochemical, C-terminal His tag, absorbance 600 nm, primary screen (AID 1175); conditions: PfDHODH enzyme, DCIP absorbance 600 nm; higher = more signal, called active from +8 up or from −8 down;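 further: recombinant parasite enzyme with a five histidine tag at its C terminus; test concentration not given here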
[15] = inhibition of PAO1 biofilm formation – strain PAO1, LB-PBS medium, absorbance 600 nm, primary screen (AID 1176); further: test concentration not given here; conditions: P. aeruginosa PAO1 growth/biofilm, A600, 12 h; higher = more signal
[16] = growth modulation of vineyard yeast isolate – strain RM11-1a, OD600, basal, 24 h, primary screen (AID 1177);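 further: cultures grown under basal conditions with no added stressor; test concentration not given here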; conditions: S. cerevisiae RM11-1a growth, OD600, 24 h; higher = more signal, called active from +8 up or from −8 down
[17] = growth of efflux-deficient E. coli DRC39 – strain DRC39, OD650, 24 h, E. coli filamentation inducers, primary screen (AID 1178);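 further: growth measured as culture turbidity by optical density at 650 nm; test concentration not given here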; conditions: E. coli DRC39 acrAB, higher = more signal, called active from +8 up or from −8 down
[18] = growth of efflux-deficient E. coli DRC39 – strain DRC39, OD650, 48 h, E. coli filamentation inducers, primary screen (AID 1179);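 further: screen aims at cell division blockers that make cells filament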; conditions: E. coli DRC39 delta-acrAB growth, higher = more signal, called active from +8 up or from −8 down
[19] = viability profiling in RPMI8226 myeloma cells – cell-based, resazurin fluorescence, basal, 24 h, PK04 Diversity Set, profiling panel (AID 1180); conditions: higher = more signal;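 further: RPMI8826 multiple myeloma cell line at 5000 cells per well; test concentration not given here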
[20] = molecular target: E3 ubiquitin-protein ligase XIAP (Homo sapiens) (UniProt P98170); assay: small molecules binding XIAP protein – biophysical, small-molecule microarray, fluorescence 635 nm, primary screen (AID 1181); conditions: higher = more signal;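 further: score merges 667 nm emission and signal to noise over triplicate slides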
E3 ubiquitin-protein ligase XIAP (Homo sapiens), sequence (P98170 whole entry, looked up): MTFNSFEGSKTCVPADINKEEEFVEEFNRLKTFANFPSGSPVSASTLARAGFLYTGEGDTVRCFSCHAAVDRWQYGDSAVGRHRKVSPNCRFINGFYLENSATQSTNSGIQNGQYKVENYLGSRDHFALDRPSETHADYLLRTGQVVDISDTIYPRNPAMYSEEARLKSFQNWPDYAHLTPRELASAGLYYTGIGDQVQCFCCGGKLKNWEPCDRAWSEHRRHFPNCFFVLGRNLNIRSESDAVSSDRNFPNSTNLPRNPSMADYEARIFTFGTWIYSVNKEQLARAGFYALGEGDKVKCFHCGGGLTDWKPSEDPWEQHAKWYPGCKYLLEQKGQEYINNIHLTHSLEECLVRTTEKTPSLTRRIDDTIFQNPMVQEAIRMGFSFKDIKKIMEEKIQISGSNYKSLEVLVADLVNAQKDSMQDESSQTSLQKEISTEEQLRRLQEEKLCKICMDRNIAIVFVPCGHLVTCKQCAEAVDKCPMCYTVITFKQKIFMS

Dihydroorotate dehydrogenase (quinone), mitochondrial (Plasmodium falciparum (isolate 3D7)), sequence (Q08210 whole entry, looked up): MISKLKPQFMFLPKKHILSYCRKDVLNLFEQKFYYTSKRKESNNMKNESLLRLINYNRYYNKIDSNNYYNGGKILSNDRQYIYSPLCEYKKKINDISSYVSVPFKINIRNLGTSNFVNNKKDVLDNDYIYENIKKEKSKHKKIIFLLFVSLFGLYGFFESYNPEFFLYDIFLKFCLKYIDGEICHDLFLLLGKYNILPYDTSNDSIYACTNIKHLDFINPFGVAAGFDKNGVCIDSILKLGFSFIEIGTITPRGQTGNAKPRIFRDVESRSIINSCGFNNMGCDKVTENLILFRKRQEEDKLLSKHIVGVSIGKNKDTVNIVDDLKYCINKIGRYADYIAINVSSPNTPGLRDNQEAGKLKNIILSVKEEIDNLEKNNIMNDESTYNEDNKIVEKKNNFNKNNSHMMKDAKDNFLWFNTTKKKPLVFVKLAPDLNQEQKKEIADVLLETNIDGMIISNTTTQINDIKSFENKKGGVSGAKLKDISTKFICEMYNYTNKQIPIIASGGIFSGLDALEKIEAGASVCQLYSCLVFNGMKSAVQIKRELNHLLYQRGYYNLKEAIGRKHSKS

Row | Structure (SMILES) | z-score [1] | z-score [2] | z-score [3] | z-score [4] | z-score [5] | z-score [6] | z-score [7] | z-score [8] | z-score [9] | z-score [10] | z-score [11] | z-score [12] | z-score [13] | composite z-score [14] | z-score [15] | z-score [16] | z-score [17] | z-score [18] | z-score [19] | composite z-score [20]
1 | CCC[C@@H]1C[C@@]1(CCC)[C@@H](NC(=O)OCc1ccccc1)c1ccc(-c2ccccc2)cc1 | -1.15 | -1.15 | 0.0422 | -0.625 | -1.43 | -0.862 | 0.258 (inactive) | -0.325 | -1.19 | 2.39 (inactive) | 2.43 | -2.75 (inactive) | 0.879 (inactive) | -0.251 (inactive) | 0.191 (inactive) | 0.259 (inactive) | 0.358 (inactive) | 0.492 (inactive) | 1.72 | -0.0669
2 | CO[C@]12C=C(Br)[C@@H](C[C@@H]1c1cccc(C)c1)[C@@]1(CO1)C2=O | -0.406 | 0.287 | -0.932 | -2.16 | -0.643 | -1.11 | -0.295 (inactive) | -0.107 | -0.693 | 0.862 (inactive) | 1.17 | -5.41 (inactive) | -0.674 (inactive) | 0.227 (inactive) | -0.447 (inactive) | -0.338 (inactive) | 0.632 (inactive) | 0.378 (inactive) | 0.478 | -0.148
3 | CN1C(=O)C2C=CC(C(O)c3cccc(O)c3)N(Nc3ccccc3)C2C1=O (stereo not given) | -0.501 | -0.58 | -0.333 | -1.58 | -1.67 | -0.579 | 0.548 (inactive) | -0.419 | -0.179 | 0.0494 (inactive) | 0.0748 | 0.655 (inactive) | -0.462 (inactive) | 0.613 (inactive) | -0.159 (inactive) | 0.837 (inactive) | -1.32 (inactive) | -0.17 (inactive) | -2.48 | -0.0812
4 | O=C1OCCC=C[C@H]2OC34C=CCN(Cn5nnc6ccccc65)C(=O)[C@H]3N(CCCCCCO)C(=O)[C@@H]4C12 (stereo not given in full) | 0.16 | -0.808 | -0.381 | 1.78 | -0.264 | 0.515 | 0.256 (inactive) | -0.137 | -0.5 | -0.356 (inactive) | -0.677 | 0.506 (inactive) | -2.51 (inactive) | -0.272 (inactive) | 0.205 (inactive) | 0.587 (inactive) | 0.603 (inactive) | 0.703 (inactive) | -0.288 | -0.302
